What all share (assay): PBM binding z-score (relative to random genomic background probes); higher = stronger binding; sequences stand for … in GC…GCGATTGACAGCGTAGAATGAAGG
Test [1] relates to FXR:RXRa (NR concentration 270 nM, RXRa partner concentration 90 nM). A digest of the protocol:
(§1)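 Custom Agilent 4×180K protein-binding microarrays carried double-stranded probes. Their 34-nt variable regions held direct-repeat seeds, single-nucleotide variants, half-site ablations and random human genomic background sequences. Arrays were incubated 1 h with ligand-free nuclear receptor dimers in PBS pH 7.4, 2% milk, 0.02% Triton X-100, 1 mM DTT, 0.2 mg/mL BSA and 0.4 mg/ml salmon testes DNA. Antibodies against each partner (one per run) detected binding, and scanned fluorescence was regression-normalized. Binding z-scores use random background probes as reference.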

Test [2] concerns LXRa:RXRa (NR concentration 270 nM, RXRa partner concentration 90 nM). A digest of the protocol: as §1
For test [3], the system named is LXRa homodimer (NR concentration 270 nM). A digest of the protocol:
as §1

For test [4], the system named is LXRb:RXRa (NR concentration 270 nM, RXRa partner concentration 90 nM). A digest of the protocol:
as §1

Test [5] deals with LXRb homodimer (NR concentration 270 nM). In outline:
as §1

The test system of test [6] is PPARa:RXRa (NR concentration 270 nM, RXRa partner concentration 90 nM). A digest of the protocol:
as §1

Test [7] concerns PPARg:RXRa (NR concentration 180 nM, RXRa partner concentration 90 nM). In outline: as §1
In test [8] the test system is PPARg:RXRa 270nM:90nM, anti-RXR (NR concentration 270 nM, RXRa partner concentration 90 nM). In outline:
as §1

In test [9] the test system is PPARg:RXRa 30nM:10nM, anti-RXR (NR concentration 30 nM, RXRa partner concentration 10 nM). In outline:
as §1

The test system of test [10] is PPARg:RXRa 90nM:30nM, anti-RXR (NR concentration 90 nM, RXRa partner concentration 30 nM). A digest of the protocol: as §1
In test [11] the test system is PPARg:RXRa DBDmut IVT, anti-RXR (DBD mutation: RXRa K156A/R161A, NR concentration 270 nM, RXRa partner concentration 90 nM). In outline:
as §1

Test [12] has as its system PPARg:RXRa IVT, anti-PPARg (NR concentration 270 nM, RXRa partner concentration 90 nM). A digest of the protocol: as §1
Test [13] relates to PPARg DBDmut:RXRa IVT, anti-PPARg (DBD mutation: PPARg1 K132A/R137A, NR concentration 270 nM, RXRa partner concentration 90 nM). A digest of the protocol:
as §1

Test [14] concerns PPARg DBDmut IVT, anti-PPARg (DBD mutation: PPARg1 K132A/R137A, NR concentration 270 nM). In outline:
as §1

Test [15] relates to PPARg homodimer (NR concentration 180 nM). In outline: as §1
Test [16] relates to PXR:RXRa (NR concentration 270 nM, RXRa partner concentration 90 nM). In outline: as §1
Test [17] has as its system PXR homodimer (NR concentration 270 nM). In outline: as §1
For test [18], the system named is RARa:RXR (NR concentration 270 nM, RXRa partner concentration 90 nM). In outline:
as §1

Test [19] concerns RARa homodimer (NR concentration 270 nM). A digest of the protocol: as §1
Test [20] has as its system RARb:RXRa (NR concentration 270 nM, RXRa partner concentration 90 nM). In outline: as §1

Consider six sequences from the supplement of paper PMC6555819.

On to AGAACGAGGGCACGCTGAGTCGATAGCAGAGTAG, for which the PBM binding z-score was 0.534 in test [1]; 0.569 in test [2]; -0.415 in test [3]; -0.0914 in [4]; -1.26 in test [5]; 1.98 in test [6]. Moreover, the PBM binding z-score in [7] was determined as 2.05; in test [8], 1.66; in test [9] it was 0.0721; in [10] it was 0.871; in test [11] it was 4.27; in test [12], 3.81. Besides, the PBM binding z-score was 0.34 in test [13]; 0.0245 in [14]; -0.314 in test [15]; 0.266 in [16]; -0.486 in test [17]; 0.489 in test [18]. In addition, the PBM binding z-score is -0.608 in [19] and 2.42 in [20].

Take GCTAGTTGGTCAGTAAAAGGGCACACACCGGTCG: the PBM binding z-score in test [1] is 0.16; in test [2], 0.257; in test [3], 0.266; in [4], 0.266; in [5] it was -0.104; in test [6], 0.841. Further, the PBM binding z-score in test [7] worked out at 0.709; in [8], 1.04; in test [9] it was 0.0544; in test [10] it was 0.502; in test [11], 0.062; in test [12], 0.821. The PBM binding z-score is 0.0138 in [13]; -0.25 in test [14]; 1.05 in test [15]; 0.368 in [16]; 0.0129 in [17]; 0.889 in [18]. For the same sequence, the PBM binding z-score is 0.252 in test [19] and 1.72 in test [20].

Consider CAGCCAAGGTCAGGGCCAGTATAGGAGGAACGTT, for which the PBM binding z-score is 5.13 in [1]; 3.08 in test [2]; -0.277 in test [3]; 2.25 in test [4]; -0.506 in test [5]; 4.22 in test [6]. Also, the PBM binding z-score in test [7] turned out to be 2.73; in [8] it was 2.77; in test [9], 0.584; in test [10], 1.61; in test [11], 1.56; in test [12], 2.1. In addition, the PBM binding z-score in test [13] was -0.336; in test [14], -0.871; in test [15], 2.33; in test [16] it was 2.13; in test [17], 0.199; in [18] it was 3.09. The PBM binding z-score in test [19] stood at 0.299; in test [20] it was 4.73.

On to CTCGAAAGGTCGTGCTCAAGTGAGTATACCAAAC, for which the PBM binding z-score in test [1] came out at 5.4; in test [2] it was 3.95; in test [3], 0.0272; in test [4], 3.51; in test [5] it was 0.363; in [6], 4.73. For the same sequence, the PBM binding z-score was determined as 2.57 in [7]; 3.77 in test [8]; 0.732 in test [9]; 2.35 in test [10]; 0.992 in test [11]; 1.58 in test [12]. Further, the PBM binding z-score in test [13] came to 1.46; in test [14] it was 0.784; in test [15], 1.8; in [16], 3.15; in test [17], 0.371; in test [18] it was 3.74. For the same sequence, the values for the PBM binding z-score in [19] and in [20] were -0.14 and 3.97, respectively.

In the case of CGAACGAGGGCATGAGGTGATAGCAAATGCCGAT, the PBM binding z-score in [1] was 0.82; in test [2], 0.474; in test [3], -0.458; in test [4], 0.317; in test [5] it was -0.998; in test [6], 2.05. Also, the PBM binding z-score came out at 2.27 in [7]; 2.23 in test [8]; 0.483 in test [9]; 1.49 in test [10]; 3.25 in [11]; 3.37 in [12]. Besides, the PBM binding z-score in test [13] is 0.644; in test [14] it was -0.341; in test [15], 0.574; in test [16], 0.422; in test [17] it was -0.352; in [18] it was 1.16. Moreover, the PBM binding z-score stood at 0.0615 in test [19] and 2.26 in test [20].

As for GCTAGCAGACCATTTGGGTCACTCAATGACGGGC, the PBM binding z-score in [1] is -0.199; in test [2], -0.301; in test [3], -0.619; in test [4], -0.213; in [5], -1.15; in test [6], 0.904. Moreover, the PBM binding z-score is 0.52 in test [7]; -0.0173 in [8]; -0.573 in test [9]; -0.229 in test [10]; 0.216 in test [11]; 0.941 in [12]. Further, the PBM binding z-score in test [13] is -0.491; in test [14] it was -0.941; in test [15], -0.202; in test [16], 0.0959; in test [17] it was -0.826; in test [18], 0.598. The results for the PBM binding z-score in [19] and in test [20] were -0.667 and 0.935, respectively.
